The text below walks through data of ChEMBL document CHEMBL3988442, “University of Dundee, Small-Polar-MMV Screening Library” (2021).

In all, about 48,000 compounds went through this assay and about 13,000 (27%) showed an effect of 50% or more. This is one part of the list.

For the assay, the system named is Wolbachia pipientis. The experiment in a line: Anti-Wolbachia Cell-Based Screen. The format is functional. Further details: scale not given: in the data most compounds retested in dose-response had high values. The settings on record: 5 µM.
As for `CCCC(=O)N(CCCN1CCOCC1)c1nc2c(C)c(C)ccc2s1.Cl`, the “Percent Effect” value worked out at 4.916%.
Consider `CCC(=O)NC1CCCN(Cn2nc(C(C)(C)C)ccc2=O)C1` (stereo unspecified), for which the “Percent Effect” value was -0.4021%.
With `c1ccc(OCCN2CCC(n3cncn3)CC2)cc1` the figure was 93.12%.
For `CC(C)c1cc(C(=O)N2CCN(c3ncc4c(n3)CCOC4)CC2)on1`, the “Percent Effect” value came out at 106.5%.
With `CC(=O)N1C[C@H](NC(=O)c2ccnc(N)c2)[C@@H](C(C)C)C1`, the “Percent Effect” value is on record as -4.113%.
With `O=C(O)C(F)(F)F.O=C(c1ccco1)N1C[C@@H]2CN(c3ccccn3)C[C@@H]2C1` the figure was -23.25%; with `Cc1cc(CN(C)C(=O)NCc2ccco2)no1`, 6.91%.
Take `CCOCCn1nc(C)cc1C(=O)N1C[C@@H](C)[C@](O)(C2CC2)C1`: the “Percent Effect” value is recorded as -17.93%.
With `NC(=O)c1noc(Cn2ncc3ccccc3c2=O)n1` the figure was -15.29%; with `CCc1c(C)nc(C)nc1N1C[C@@H](CN(CC)CCO)[C@@H](CO)C1`, 6.908%.
With `CC(=O)NC(Cc1c[nH]c2cc(F)ccc12)C(=O)Nc1nncs1` (stereo unspecified) the figure was -20.07%; with `Cc1ccc(NS(=O)(=O)c2c[nH]c3ncccc23)nc1`, 17.74%.
As to `Cc1cc(C)c(C#N)c(N2CCC3(CCCN(CCO)C3=O)C2)n1` (stereo unspecified), the “Percent Effect” value was 111.5%.
With `Cc1cccc(C(=O)N2C[C@H]3CC[C@@H]2CN(S(=O)(=O)N(C)C)C3)n1` the figure was -20.97%; with `Cc1cnn(C2CCCN(C(=O)c3ccc(N(C)C)nn3)C2)c1` (stereo unspecified), -2.152%.
The value for `CN(CC(N)=O)C(=O)c1cn(-c2ccc(Br)cc2)cn1` was 8.695%.
`Cc1cccnc1NCCNC(=O)C1CCN(Cc2ccco2)CC1`: the “Percent Effect” value is given as -35.11%.
With `CC(C)c1noc(C2CCCN2S(=O)(=O)Cc2ccc(F)cc2)n1` (stereo unspecified) the figure was -21.21%; with `Cc1cc(N2CCN(C3CCSCC3)CC2)n2nc(C)c(C)c2n1`, -17.53%.
The value for `O=C1CCN(C(=O)NCCCc2ccc(Cl)cc2Cl)CCN1` was 108.4%; that for `CC(C)c1n[nH]c(C2CN(Cc3nnc(C4CC4)o3)CCO2)n1` (stereo unspecified) was -9.108%; that for `O=S(=O)(c1c(Cl)nc2sccn12)N1CCCC2(CCNC2)C1` (stereo unspecified) was -7.424%.
With `O=C(CN1CCOC(Cn2cccn2)C1)NC1CCN(C2CC2)CC1` (stereo unspecified) the figure was -5.348%.
In the case of `CCc1nc(CNC(=O)Nc2nc(COC)cs2)cs1`, the “Percent Effect” value is on record as -11.4%.
With `COCc1c(C(=O)N2CCCC(N(C)Cc3ccccc3)C2)noc1C` (stereo unspecified) the figure was 2.95%; with `COCc1noc(CN2CCCCC2CCc2cccs2)n1` (stereo unspecified), 103.5%.
With `CN(Cc1ccco1)C(=O)CN1CCCC1Cn1cncn1` (stereo unspecified) the figure was 107%; with `CC(=O)N1CCCC(Cc2cncc(Br)c2)CC1` (stereo unspecified), -3.498%.
With `Cc1cc(C)n(CC2CCCN2C(=O)c2cnn(C)c2C2CC2)n1` (stereo unspecified) the figure was -2.201%; with `CC(C)(Oc1ccc(C(N)=O)cc1)C(=O)N(CCC#N)CC1CCCO1` (stereo unspecified), 108.9%; with `CC(=O)N1C[C@@H](F)[C@@H](OCc2nc3ccccc3o2)C1`, -12.47%.
`CC(O)CN1CCN(Cc2coc(-c3ccccc3)n2)CC1` (stereo unspecified): the “Percent Effect” value is on record as -18.93%.
With `Cc1nc(N2CCOCC2)sc1C(=O)NCC(C)(C)N1CCCCC1` the figure was 59.39%.
As to `CCc1nsc(N2CCCN(C(=O)c3ccc(CC)o3)CC2)n1`, the “Percent Effect” value is reported as 0.3515%.
With `Cc1ccc(CC(=O)NCC(O)c2cc(Cl)cc(Cl)c2)cn1` (stereo unspecified) the figure was 3.357%; with `CCn1nc(C)c(CNCCn2cc(C)cn2)c1C`, -3.614%; with `Cc1ccccc1CN1C[C@@H](CN(C)CCO)[C@@H](CO)C1`, 4.643%.
The value for `CCOc1ccc(-c2cc(=O)n3c(n2)CCCCC3)cc1` was 126.5%; that for `CN(CC1Cc2ccccc2CN1C)c1nc(N)nc2c1CCNCC2` (stereo unspecified) was -3.797%.
With `COCc1nn(CC2CC2)c2c1CN(C(=O)c1ccno1)CC2` the figure was 1.769%.
Consider `CCc1cnc(N2CC[C@H]3[C@H]2CC(=O)N3c2cccnc2)nc1.O=C(O)C(F)(F)F.O=C(O)C(F)(F)F`, for which the “Percent Effect” value is reported as -6.023%.
The value for `N#Cc1cn[nH]c1NCc1cc(I)cc(I)c1O` was 96%; that for `CC(=O)N1CCCC1c1cc(N2CCN(CC(C)(C)C)CC2)cc(C)n1` (stereo unspecified) was 123.3%; that for `CCc1ccc(C2COCCN2C(=O)Nc2cc(C)on2)o1` (stereo unspecified) was -5.597%.
The value for `CCOc1cc(CNCc2cnc(C)cn2)c(Cl)cc1OC(C)C` was -9.744%; that for `CCc1cnc(C)nc1NCc1cnc2c(c1)CCC2` was 83.93%.
